Screening results: PubChem BioAssay, Broad Institute
HSF-1 act: increases HSF-1 driven luciferase reporter signal; NIH3T3-HGL HSF-1 luciferase reporter, MG132, 8 h; 100% = twice DMSO control signal; activation, % at 9 µM; 300,000 compounds, 1.7% hits; AID 504408;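 active means mean replicate activation of at least 50% with a set share of replicates each reaching 50%; inconclusive means only one of those two conditions met; inactive means mean below 50% and too few replicates reaching it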
MITF act: increases MITF-driven TRPM1 promoter luciferase signal | activation, % at 12.5 µM | AID 588334 | 300,000 compounds, 0.75% hits | SK-MEL-5 TRPM1-promoter luciferase, 24 h; % of positive control, neutral wells = 0;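 active means mean activation of at least 80% with every replicate also reaching 80%; inconclusive means mean reaches 80% but some replicate falls short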
esBAF inh: SWI/SNF esBAF complex inhibition; AID 602393; mouse ES cells, Bmi1-luciferase knock-in reporter, 24 h; 100% = twice the neutral-well signal; reporter increase, % at 12.5 µM; 350,000 compounds, 2% hits; in the data active means activation above about 40%; inconclusive means no clear call, values can overlap the other calls;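 further: a rise in the Bmi1 reporter signal indicates esBAF inhibition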
Wnt act: activators of Wnt/beta-catenin signaling | Wnt/beta-catenin reporter cell assay, activator, plate reader | activation, % at 9.35 µM | 300,000 compounds, 1.2% hits | AID 743398; in the data active means activation above about 30%, passing the limit was not always enough; inconclusive means no clear call, values can overlap the other calls
HSF1 inhib: HSF1 inhibition; NIH3T3-HGL HSE-luciferase, MG132-induced, luminescence 8 h; hits give low values; 300,000 compounds, 0.77% hits; activity change, negative = inhibition, % at 7.5 µM (by protocol); AID 2098;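 active means more than half of replicate wells show activity change below -50%, luminescence cut by over half; inconclusive means some wells, but at most half, below -50%; inactive means no replicate well below -50%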;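 further: luciferase reports HSF-1 transcriptional activity via heat shock element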
esBAF Ring1 qPCR: esBAF inhibition confirmed by Ring1 de-repression; shares compounds with esBAF inh; mouse ESC E14, Ring1 mRNA RT-qPCR fold change; fold change at 33 µM; 550 tested, under 10 active;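 active means Ring1 gene expression raised more than 2-fold over untreated cells in both replicates at either tested dose; inconclusive means only one replicate above 2-fold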;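 further: Ring1 transcript normalised to actin housekeeping signal by TaqMan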
Fgf4 repress: represses Fgf4 in mouse ESCs, confirming esBAF inhibition. shares compounds with esBAF inh. mouse ESC E14, Fgf4 mRNA qPCR fold change; hits give low values. Fgf4 expression fold change at 33 µM. 550 compounds, 4% hits. AID 743177;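 active means Fgf4 expression under 0.8 fold of control in both repeat measurements at one or both tested doses; inconclusive means under 0.8 fold in just a single repeat measurement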;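 further: Fgf4 transcript normalised to actin in duplex TaqMan qPCR; cells exposed to compound for 24 h before lysis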
esBAF Bmi1 qPCR: esBAF inhibition confirmed by Bmi1 de-repression; 550 tested, under 10 active; shares compounds with esBAF inh; fold change at 33 µM; mouse ESE14 ES cells, Bmi1 mRNA qPCR fold; hits give high values;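 active means Bmi1 expression fold change above 6 at either tested concentration, seen in replicate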;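 further: higher fold means more Bmi1 de-repression and stronger esBAF inhibition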
A549 tox SP: cytotoxicity in A549 cells; cell viability change % (negative = cytotoxic), % at 25 µM, hits read low; shares compounds with esBAF inh; plate reader; 550 tested, under 10 active; call rule not given here
HepG2 cytotox SP: HepG2 cell cytotoxicity at single point. 550 compounds, 4% hits. plate reader; hits give low values. shares compounds with esBAF inh. activity change, negative = inhibition, % at 25 µM. AID 743189; in the data active means activity change below about -50%
HEK293 tox SP: HEK293 cell cytotoxicity at single point | activity change, negative = inhibition, % at 25 µM, hits read low | AID 743190 | shares compounds with esBAF inh | 550 compounds, 3% hits | plate reader; in the data active means activity change below about -38%, passing the limit was not always enough
Each line names hits and unclear results; the compound was inactive in the other large screens (follow-up assays come after a bar, where shown). Sampled rows, rich in hits. Any-hit rate of the full collection: about 3.8%.

Cc1csc(Nc2nc(N)c(C(=O)Nc3ccccc3)o2)n1	MITF act 93, esBAF inh 52 | esBAF Ring1 qPCR inactive | Fgf4 repress inactive | esBAF Bmi1 qPCR inactive | A549 tox SP inactive | HepG2 cytotox SP inactive | HEK293 tox SP inactive
CNC(=O)c1ccc(-c2cc3onc(-c4ccccc4)c3c(=O)n2C)cc1	MITF act 96, esBAF inh 81, Wnt act 43 (no result: HSF-1 act, HSF1 inhib) | esBAF Ring1 qPCR inactive | Fgf4 repress inactive | esBAF Bmi1 qPCR inactive | A549 tox SP inactive | HepG2 cytotox SP inactive | HEK293 tox SP inactive
O=C(Cc1ccncc1)NCC[C@H]1CC[C@@H](NC(=O)C2CCC2)[C@H](CO)O1	none (no result: HSF-1 act, MITF act, Wnt act, HSF1 inhib)
Cc1cc(F)ccc1-c1cc(C(=O)Nc2ccc(F)cc2)[nH]n1	esBAF inh 71 (no result: HSF-1 act, MITF act, HSF1 inhib) | esBAF Ring1 qPCR inactive | Fgf4 repress inactive | esBAF Bmi1 qPCR inactive | A549 tox SP inactive | HepG2 cytotox SP inactive | HEK293 tox SP inactive
c1ccc(CCNc2nc3ccccc3s2)cc1	HSF-1 act 56, esBAF inh 55 (no result: MITF act, Wnt act) | esBAF Ring1 qPCR inactive | Fgf4 repress inactive | esBAF Bmi1 qPCR inactive | A549 tox SP inactive | HepG2 cytotox SP inactive | HEK293 tox SP inactive
CC(=O)N(C)C[C@@H]1OCc2ccccc2-c2ccccc2C(=O)N([C@@H](C)CO)C[C@H]1C	none (no result: HSF-1 act, MITF act, Wnt act, HSF1 inhib)
CC(=O)N1CCc2c(sc(NC(=O)C3CC3)c2-c2nc3ccccc3s2)C1	none
COc1ccccc1S(=O)(=O)N[C@H]1CC[C@@H](CCNC(=O)C2CC2)O[C@H]1CO	none (no result: HSF-1 act, MITF act, Wnt act, HSF1 inhib)
CCNC(=O)O/N=C(\C)c1sc(-c2ccccc2)nc1C	esBAF inh 63 (no result: MITF act) | esBAF Ring1 qPCR inactive | Fgf4 repress inactive | esBAF Bmi1 qPCR inactive | A549 tox SP inactive | HepG2 cytotox SP inactive | HEK293 tox SP inactive
CN(C)c1ccc(CNc2nc3cc(-c4ccc(F)cc4)sc3c(=O)n2C)cc1	esBAF inh 77 (no result: HSF-1 act, MITF act, HSF1 inhib) | esBAF Ring1 qPCR inactive | Fgf4 repress inactive | esBAF Bmi1 qPCR inactive | A549 tox SP inactive | HepG2 cytotox SP inactive | HEK293 tox SP inactive
CCC(=O)N(C)C[C@H]1Oc2cc(C#CC3(O)CCCC3)ccc2S(=O)(=O)N([C@@H](C)CO)C[C@H]1C	none (no result: HSF-1 act, MITF act, Wnt act, HSF1 inhib)
CC(O)(c1ccccc1)c1nc(-c2cccc(C(=O)O)c2)cs1 (configuration not stated)	esBAF inh 69 (no result: HSF-1 act, MITF act, HSF1 inhib) | esBAF Ring1 qPCR inactive | Fgf4 repress inactive | esBAF Bmi1 qPCR inactive | A549 tox SP inactive | HepG2 cytotox SP inactive | HEK293 tox SP inactive
C/C(=N\O)c1ccc2c3ccccc3n(C)c2c1	esBAF inh 58 | esBAF Ring1 qPCR inactive | Fgf4 repress inactive | esBAF Bmi1 qPCR inactive | A549 tox SP inactive | HepG2 cytotox SP inactive | HEK293 tox SP inactive
Clc1cccc2sc(N3CCCCC3)nc12	esBAF inh 61 (no result: MITF act, Wnt act) | esBAF Ring1 qPCR inactive | Fgf4 repress inactive | esBAF Bmi1 qPCR inactive | A549 tox SP inactive | HepG2 cytotox SP inactive | HEK293 tox SP inactive
O=C(Nc1ccc(-c2cnco2)cc1)c1ccc(F)cc1F	esBAF inh 63, Wnt act 39 | esBAF Ring1 qPCR 1.1 | Fgf4 repress inactive | esBAF Bmi1 qPCR inactive | A549 tox SP inactive | HepG2 cytotox SP inactive | HEK293 tox SP inactive
C/C=C/c1ccc([C@@H]2[C@H](CO)N(C(=O)COC)[C@H]2CNC(=O)CC)cc1	none (no result: HSF-1 act, MITF act, Wnt act, HSF1 inhib)
N/C(=N\OC(=O)C1CCCCC1)c1ccc(Cl)cc1	HSF-1 act 85, esBAF inh 65 | esBAF Ring1 qPCR inactive | Fgf4 repress inactive | esBAF Bmi1 qPCR inactive | A549 tox SP inactive | HepG2 cytotox SP inactive | HEK293 tox SP inactive
COC(=O)c1sc(Nc2ccccc2)nc1C	esBAF inh 65 | esBAF Ring1 qPCR inactive | Fgf4 repress inactive | esBAF Bmi1 qPCR inactive | A549 tox SP inactive | HepG2 cytotox SP inactive | HEK293 tox SP inactive
Cc1ccc(NC(=O)Nc2ccc(F)c(Cl)c2)cc1	esBAF inh 64, Wnt act 47 | esBAF Ring1 qPCR inactive | Fgf4 repress inactive | esBAF Bmi1 qPCR inactive | A549 tox SP inactive | HepG2 cytotox SP inactive | HEK293 tox SP inactive
C[C@@H]1CN([C@H](C)CO)C(=O)c2cccc(NS(=O)(=O)c3ccccc3)c2O[C@@H]1CN(C)CC1CCCCC1	none (no result: HSF-1 act, MITF act, Wnt act, HSF1 inhib)
Cc1cc(C)c2c(c1)N[C@H](c1cccs1)[C@@H]1CCO[C@H]21	none
Cc1noc(C)c1NC(=O)Nc1ccc2c(c1)C(=O)N([C@H](C)CO)C[C@H](C)[C@H](CN(C)C(=O)CCCN(C)C)OCCCC[C@H](C)O2	none (no result: HSF-1 act, MITF act, Wnt act, HSF1 inhib)
O=C(NCC[C@@H]1CC[C@@H](NC(=O)C2CCC2)[C@@H](CO)O1)c1cnccn1	none (no result: HSF-1 act, MITF act, Wnt act, HSF1 inhib)
CC(=O)c1sc(Nc2ccc(Oc3ccccc3)cc2)nc1C	esBAF inh 77 (no result: HSF-1 act, MITF act, HSF1 inhib) | esBAF Ring1 qPCR inactive | Fgf4 repress inactive | esBAF Bmi1 qPCR inactive | A549 tox SP inactive | HepG2 cytotox SP inactive | HEK293 tox SP inactive
C[C@@H]1CCCCO[C@H](CN(C)Cc2ccc(C(=O)O)cc2)[C@@H](C)CN([C@@H](C)CO)C(=O)c2cc(NS(C)(=O)=O)ccc2O1	none (no result: HSF-1 act, MITF act, Wnt act, HSF1 inhib)
O=C(CCc1nnc(-c2ccccc2)o1)NCC1CCN(C2CCCC2)CC1	none (no result: HSF-1 act, esBAF inh, HSF1 inhib)
Cc1csc(N/N=C/c2ccccc2F)n1	esBAF inh 62 | esBAF Ring1 qPCR inactive | Fgf4 repress inactive | esBAF Bmi1 qPCR inactive | A549 tox SP inactive | HepG2 cytotox SP -57 | HEK293 tox SP inactive
CCc1ccc(CNC(=O)CCc2nnc(Cc3cccc(C(F)(F)F)c3)o2)nc1	none (no result: esBAF inh)
CN(C)C(=O)C[C@@H]1C[C@@H]2c3cc(NS(C)(=O)=O)ccc3O[C@@H]2[C@H](CO)O1	none (no result: HSF-1 act, MITF act, Wnt act, HSF1 inhib)
CCCC1CCC(c2nc(-c3cccnc3)no2)CC1 (configuration not stated)	esBAF inh 60 (no result: Wnt act) | esBAF Ring1 qPCR inactive | Fgf4 repress inconclusive | esBAF Bmi1 qPCR inactive | A549 tox SP inactive | HepG2 cytotox SP inactive | HEK293 tox SP inactive
CCN(C(=O)CN1C(=O)S/C(=C\C=C\c2ccccc2)C1=O)C1CCS(=O)(=O)C1 (configuration not stated)	HSF-1 act 86, esBAF inh 55 | esBAF Ring1 qPCR inactive | Fgf4 repress inconclusive | esBAF Bmi1 qPCR inactive | A549 tox SP inactive | HepG2 cytotox SP inactive | HEK293 tox SP inactive
COc1ccc(CNc2nc3ccccc3s2)cc1OC	esBAF inh 62 (no result: MITF act) | esBAF Ring1 qPCR inactive | Fgf4 repress inactive | esBAF Bmi1 qPCR inactive | A549 tox SP inactive | HepG2 cytotox SP inactive | HEK293 tox SP inactive
Cn1c(/C=C/c2ccc(Br)cc2)nc2ccccc2c1=O	HSF-1 act 61, esBAF inh 74 | esBAF Ring1 qPCR inactive | Fgf4 repress inconclusive | esBAF Bmi1 qPCR inactive | A549 tox SP inactive | HepG2 cytotox SP inactive | HEK293 tox SP inactive
